The whole screen tested about 69,000 compounds, of which about 10 (0.01%) showed an effect of 50% or more. This is one part of a sample in which strong results are shown more often than they occur.

This experiment deals with ClpP1P2 (Mycobacterium tuberculosis (strain ATCC 25618 / H37Rv)) (UniProt P9WPC5+P9WPC3). Briefly: in vitro assay to detect presence of AMC directly proportional to the activity of ClpP1P2. GHDDI collaboration. Further details: scale not given: direction of the effect not stated beside the values. Format: functional. The note with it: 50 µM.
For `CCC1=N[C@@]2(CC[C@@H]3CN(S(=O)(=O)CC)C[C@@H]32)C(=O)N1CC`, the Percent Effect came out at -9.65%. `Cc1cccc2nc(C(=O)N3CCCC[C@]4(C)NC(=O)CCC[C@H]34)cn12`: the Percent Effect was -8.66%.

`Cc1cccc(CN2C(=O)CO[C@@H]3CN(C4CCOCC4)C[C@H]32)c1`: the Percent Effect is -8.98%. Consider `C[C@H]1C[C@H]2CN(C(=O)CCOc3ccccc3)CC[C@H]2O1`, for which the Percent Effect is 5.83%. As to `CN(Cc1ccco1)[C@@H]1CN(Cc2cccnc2)C[C@@H]2CCCO[C@@H]21`, the Percent Effect was 6.33%. In the case of `Cc1nn(C)c(C)c1S(=O)(=O)N1CC[C@H]2O[C@@H](C)C[C@H]2C1`, the Percent Effect is 9.45%. Then `N#Cc1cccc(CN2CC[C@@H]3[C@@H]2CC(=O)N3CCN2CCCC2)c1`, with -6.88%; and `CN(C)C(=O)N1CC[C@H]2[C@H]1CCN2c1nncs1`, with -2.44%.

`CCNC(=O)N1C[C@@H]2OCC(=O)N(CC3CCCCC3)[C@@H]2C1`: the Percent Effect amounted to 5.8%. Then `Cc1ccc2[nH]c(CO[C@H]3CN(C(=O)C4CC4)C[C@H]3F)nc2c1`, with -1.53%; and `COCCN1CCN(C(=O)c2ccccc2C(C)=O)[C@H]2CS(=O)(=O)C[C@H]21`, with -4.44%. On to `COc1ncccc1C(=O)N1CC[C@H]2C[C@@H](c3ccncn3)O[C@@H]2C1`, for which the Percent Effect came to -7.36%. Regarding `O=C([C@H]1COC[C@H]2CN(Cc3ccco3)C[C@H]21)N1CCCO1`, the Percent Effect turned out to be 3.57%. In the case of `CCN(Cc1nc2c(cnn2C)c(=O)[nH]1)Cc1ccco1`, the Percent Effect came out at 7.15%. Then `O=C(C[C@H]1[C@H]2CN(Cc3ccc(F)cc3)C[C@@H]12)N1CCCC1`, with -10.3%; and `CNC(=O)[C@H]1C[C@@H]2CN(C(=O)Nc3ccccc3)C[C@H]1O2`, with -3.31%. Consider `Cc1ncccc1NC(=O)[C@H]1C[C@@H]2CCN(Cc3ccsc3)C[C@H]2O1`, for which the Percent Effect stood at -3.15%.

As for `CC1=CC[C@@H]2CN(C(=O)c3ccc(-c4nc[nH]n4)cc3)C[C@@H]2C1`, the Percent Effect was -12.9%. As for `O=C1[C@H]2CN(CC3CCOCC3)C[C@H]2CN1Cc1cccc(F)c1`, the Percent Effect was 7.64%. As to `O=C(CCc1ccccc1)N1C[C@H]2CCN[C@H]2C1`, the Percent Effect was found to be 0.746%. Then `CCCN1CCN(C(=O)c2cnc(C)nc2)[C@H]2CS(=O)(=O)C[C@H]21`, with 5.85%. Then `O=C1CC[C@H]2[C@H](CCN2C(=O)C2CCOC2)N1Cc1ccncc1` (some centres undefined), with 0.241%. With `CCCS(=O)(=O)N1C[C@@H]2CN(Cc3ccoc3)CCO[C@@H]2C1`, the Percent Effect is 2.92%. For the compound `Cc1ccc(CN2C[C@H]3CN(CC4CCN(C)CC4)C(=O)[C@H]3C2)s1`, the Percent Effect stood at -7.79%. As for `O=C(NC1CCC1)[C@@H]1C[C@@H]2CCN(Cc3cccs3)C[C@@H]2O1`, the Percent Effect was -6.23%.

As to `COCCN1CC[C@H]2CN(Cc3ccc(C)s3)C[C@@H]2C1=O`, the Percent Effect was determined as -2.27%. Then `COc1cc(CN2CCCCCC2c2cccs2)cc(OC)c1O` (centres undefined), with 52.1%; and `C[C@H]1C[C@H]2CN(C(=O)c3cccc4c3OCCO4)CC[C@H]2O1`, with -0.751%. For `Cc1ncsc1CN1CC[C@H]2OCC[C@@]2(C(=O)NCC2CC2)C1`, the Percent Effect was 8.1%. As for `O=C(NCCc1cccs1)[C@]12COC[C@H]1CN(Cc1ccccn1)C2`, the Percent Effect is 21.1%. Regarding `CCN1C[C@H]2CCN(C(=O)c3cc[nH]n3)CC[C@H]2S1(=O)=O`, the Percent Effect came to -1.84%.

For `Cn1cc(N2CC[C@@H]3CN(Cc4ccncc4)C[C@H]3C2=O)cn1`, the Percent Effect stood at 6.53%. `COCCN1CC[C@@H]2CN(Cc3nccn3C)C[C@@H]2C1`: the Percent Effect was 3.59%. `O=C(c1ccncc1)N1C[C@@H]2OCCN(CCN3CCCC3)[C@@H]2C1`: the Percent Effect stood at -8.83%. Take `CN(C)C(=O)[C@H]1CC[C@@H]2[C@@H](CCN2Cc2ccccn2)O1`: the Percent Effect is -3.56%. Consider `O=C1NC(c2ccccc2)=N[C@@]12CC[C@@H]1CN(Cc3ccco3)C[C@@H]12`, for which the Percent Effect was -1.45%. As for `CN1C[C@@H](F)[C@@H](OCc2nc3ccc(C#N)cc3[nH]2)C1`, the Percent Effect was -10.4%.

Take `Cn1ccnc1CN1CCO[C@H]2C(CNC(=O)c3ccco3)CC[C@@H]21` (some centres undefined): the Percent Effect was found to be 0.912%. The figure for `Cc1ccccc1CN1C[C@@H](C(=O)N2CCCCO2)C[C@H]2OCC[C@H]21` is -6.2%.

As for `Cc1cnc(N2C[C@@H]3[C@@H](C(=O)NC(C)C)CCS(=O)(=O)[C@@H]3C2)nc1`, the Percent Effect was 8.69%. The figure for `CN(C)CCN1CCO[C@H]2CN(Cc3ccccn3)C[C@H]21` is 1.87%; for `CN1CCN(C(=O)C[C@@H]2COC[C@H]3CN(c4ccncn4)C[C@@H]23)CC1` it is -11.8%. On to `O=C(N1CCOCC1)N1C[C@H]2CC[C@@H]1CN(C1Cc3ccccc3C1)C2`, for which the Percent Effect is 4.16%. For the compound `Cc1cnc(N2C[C@H]3CCCC(N(C)Cc4ccccn4)[C@H]3C2)nc1` (some centres undefined), the Percent Effect amounted to 6.27%. As for `COc1ccc(CN2C[C@@H](N(C)Cc3ccco3)[C@H]3OCCC[C@H]32)cc1`, the Percent Effect is 8.12%. On to `Cc1nc(-c2ccc(CC(=O)N3CCNC(=O)C3)cc2)cs1`, for which the Percent Effect was -0.00295%. For the compound `O=C(Nc1cnccn1)[C@@H]1CCO[C@@H]2CCN(Cc3ccsc3)C[C@@H]21`, the Percent Effect came out at -0.52%. Turning to `COc1ccc(-c2ncccc2C(=O)N2C[C@H]3CC[C@@H]2C3)cn1`, the Percent Effect is -2.59%. For `Cc1nc(-c2ccc(CC(=O)N3CCN(C(=O)C(C)C)CC3)cc2)cs1`, the Percent Effect is 88.4%. Take `CC(C)N1CC[C@H]2[C@H](C[C@@H](Cn3cncn3)N2c2nccs2)C1`: the Percent Effect is 9.71%.

In the case of `c1cc(CN2CCO[C@@H]3CNC[C@@H]32)co1`, the Percent Effect is -6.86%. As to `CN(C)CCN1CCO[C@H]2CN(Cc3cnn(C)c3)C[C@H]21`, the Percent Effect came to -9.41%. As for `O=C([C@H]1C[C@H]2OCC[C@H]2N(CC2CCOCC2)C1)N1CCCCO1`, the Percent Effect was -11.4%. Turning to `Cc1cc(C)n(CCCC(=O)N2CC[C@H]3NCCC[C@]3(CO)C2)n1`, the Percent Effect came out at -5.5%. As to `COc1cc(CN2CCCCCC2c2cccs2)cc(OC)c1OC` (centres undefined), the Percent Effect amounted to 1.65%. As for `Fc1cccnc1O[C@H]1CN(Cc2ccoc2)[C@@H]2CCCO[C@H]12`, the Percent Effect was found to be 5.17%. As to `Cc1cccc(COC[C@@]23CCC[C@@H]2CN(S(=O)(=O)N(C)C)C3)n1`, the Percent Effect was -4.08%. As for `CC(C)OC(=O)N1C[C@H]2CC[C@@H]1CN(C(=O)c1ccccc1)C2`, the Percent Effect was -3.47%.

For `Cc1nn(C)c(C)c1S(=O)(=O)N1C[C@@H]2C[C@@H](C)O[C@@H]2C1`, the Percent Effect is -4.66%. For `NS(=O)(=O)N1CCc2ccc(NC(=O)CC(F)(F)F)cc21`, the Percent Effect was -1.98%. Then `CNC(=O)[C@H]1C[C@@H]2CN(C(=O)c3ccsc3)C[C@@H]2N1S(C)(=O)=O`, with -13.7%; and `COCC(=O)N1C[C@H](N(C)Cc2cncnc2)[C@H]2OCCC[C@H]21`, with 3.58%. In the case of `CCN1CC[C@@]2(C(=O)N(C)C)CCN(S(=O)(=O)c3ccccc3)CC[C@@H]12`, the Percent Effect was -6.35%. The figure for `CN(C)c1nccc(N2CCO[C@H]3CN(Cc4ccsc4)C[C@H]32)n1` is -1.49%; for `O=C(NC[C@]12COC[C@H]1CN(Cc1nccs1)C2)c1cscn1` it is 2.68%. Turning to `COCC(=O)N1CCC[C@]2(C(=O)N(C)C)CN(c3ccccn3)C[C@@H]2C1`, the Percent Effect is -0.178%. The figure for `CN(C)C[C@H]1OC[C@@H]2CCN(S(=O)(=O)c3cccs3)C[C@@H]21` is -1.92%; for `CCN(Cc1ccccc1)Cc1nc2c(cnn2C)c(=O)[nH]1` it is -16.6%; for `Cn1cc(CN2CC[C@@H]3[C@@H](CCC(=O)N3CCc3ccccc3)C2)cn1` it is -11.2%.

For the compound `CNC(=O)[C@@]12CCO[C@@H]1CCN(Cc1ccc3c(c1)OCO3)C2`, the Percent Effect was 14.7%. For `CC1=N[C@@]2(CC[C@@H]3CN(CC4CC4)C[C@@H]32)C(=O)N1CC1CC1`, the Percent Effect was -5.13%.

As for `COC[C@]12COC[C@H]1CN(Cc1ccc3ccccc3n1)C2`, the Percent Effect was 8.31%. Turning to `Cc1ccc([C@]2(O)CC[C@H]3CN(Cc4ccncc4)C[C@H]32)nc1`, the Percent Effect was 23.9%.

Consider `c1cncc(COCC2CC[C@H]3[C@H]2OCCN3Cc2ccoc2)c1` (some centres undefined), for which the Percent Effect is 3.35%. Take `Cc1cc2cc(C(=O)N3CCN(CCO)[C@@H]4CS(=O)(=O)C[C@@H]43)ccc2o1`: the Percent Effect is -4.08%. Then `COc1cc2c(cc1-c1nc3c(cnn3C(C)C)[nH]1)OCO2`, with 56.2%; and `Cc1ccc(CN2C[C@@H]3CCN(Cc4ccncc4)C(=O)[C@H]3C2)s1`, with 54%; and `Cc1nccc([C@@H]2C[C@@H]3CCN(Cc4c(C)noc4C)C[C@H]3O2)n1`, with 9.38%. For `NC(=O)c1cc2c(nc1N1C[C@H]3OC(=O)N(C4CCCC4)[C@H]3C1)CCC2`, the Percent Effect was 3.22%. For the compound `CC(C)(C)c1ccc(CN2C[C@H]3C[C@H](O)C[C@H]3C2)c(OCC(N)=O)c1`, the Percent Effect is 2.62%. Consider `CCN1C[C@H]2CCN(Cc3ccncc3)C(=O)[C@@H]2C1`, for which the Percent Effect is -1.34%.

`CC(C)NC(=O)N1CCC2(CC1)CC[C@@]1(C(=O)N(C)C)CN(C)C[C@@H]21`: the Percent Effect is -5.9%. The figure for `Cc1nc2cc(C3CCN(Cc4cccc(F)c4F)C3)nn2c(O)c1C` (centres undefined) is 4.6%; for `Cc1cc(CN2C[C@@H]3CCCO[C@@H]3[C@H](Nc3ccccn3)C2)no1` it is -4.49%; for `O=C(c1ccnnc1)N1CCN2C[C@H](OCc3ccccn3)C[C@H]2C1` it is 0.376%. In the case of `COCC(=O)N1CCN(S(=O)(=O)c2cccs2)[C@H]2CS(=O)(=O)C[C@H]21`, the Percent Effect stood at 21.1%. For `CC(C)N1C[C@@H]2CN(C(=O)NCc3ccccc3)CCC[C@]2(C(=O)O)C1`, the Percent Effect was -0.327%. Turning to `O=C(CCC(F)(F)F)N1CCN(Cc2ccncc2)[C@@H]2CS(=O)(=O)C[C@@H]21`, the Percent Effect is -11.9%.

Take `CCc1cnc(N2C[C@H]3C[C@H](C(=O)N4CCOCC4)[C@@H](C2)O3)nc1`: the Percent Effect amounted to 7.75%. The figure for `COc1cc2c(cc1-c1nc3c(cnn3C(C)C3CC3)[nH]1)OCO2` (centres undefined) is 21.1%; for `Cc1cnc(N2C[C@H]3CCN(CC4CC4)C[C@H]3C2)nc1` it is -8.8%. Take `CC(=O)N1CCC(N2CCN3C(=O)N(c4ccccc4)C[C@H]3C2)CC1`: the Percent Effect is -1.27%.

On to `CNC(=O)[C@@H]1C[C@H]2CN(Cc3c(C)noc3C)C[C@H]2N1C(C)C`, for which the Percent Effect turned out to be -4.22%. The figure for `N#Cc1ccccc1CN1C[C@@H]2CC[C@H](C1)N(CC1CC1)C2=O` is -3.85%. Turning to `COc1ncccc1CN1C[C@@H]2COC[C@]2(COCC2CC2)C1`, the Percent Effect was -9.86%. With `COCC(=O)N1CC[C@H]2OCC[C@@]2(c2nc(C)no2)C1`, the Percent Effect stood at -7.69%. For `COc1ccc(CN2CCCC2)cc1Oc1ccc2c(c1)CC(CN)O2` (centres undefined), the Percent Effect was -30%.

`c1cnc(NC[C@@H]2CCC[C@@H]3CN(Cc4cccnc4)C[C@@H]32)nc1`: the Percent Effect is 9.72%. Then `Cc1ccoc1C(=O)N1C[C@@H](OCC2CCOCC2)[C@H]2OCCC[C@H]21`, with -0.469%.

Values taken from ChEMBL document CHEMBL3988442, “University of Dundee, Small-Polar-MMV Screening Library” (2021).
